We go through eight compounds from PubChem BioAssay.

The structures appear in SMILES notation. The source made the active and inactive calls. How the calls were made is not given here.

In the assay the test system is Aerobactin synthetase IucA (Klebsiella pneumoniae hvKP1). The assay is described as follows: IucA enzyme inhibition, primary screen, biochemical, Spectrum library (AID 1346200).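 Further: 100% = wells without compound and 0% = wells lacking enzyme.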 The conditions noted are these: malachite green pyrophosphate, A620, at 8 µM, active compounds read low.
For `O=C(O)C1(O)C[C@@H](O)C(O)[C@H](O)C1` (stereo partly drawn), the activity remaining is 89.8% (inactive).

Take `COc1cc(OC)c(-c2c(OC)cc(OC)cc2OC)c(OC)c1`: the activity remaining was 106% (inactive).

In the case of `CCN1CCN(c2cc3c(cc2F)c(=O)c(C(=O)O)cn3C2CC2)CC1`, the activity remaining is 100% (inactive).

Regarding `C1CNCCN1`, the activity remaining was 120% (inactive).

As to `CN1CCC(=C2c3ccccc3Sc3ccccc32)CC1`, the activity remaining is 119% (inactive).

Consider `CC(=O)OCC(=O)[C@@]1(O)CCC2C3CCC4=CC(=O)C=CC4(C)C3[C@@H](O)C[C@@]21C` (stereo partly drawn), for which the activity remaining is 81.1% (inactive).

As for `O=C(/C=C/c1ccccc1)c1ccc(O)cc1O`, the activity remaining is 96.4% (inactive).

In the case of `COc1c(N2CCNC(C)C2)c(F)cc2c(=O)c(C(=O)O)cn(C3CC3)c12` (stereo not drawn), the activity remaining was 123% (inactive).
